ADAM17 inh: inhibitors of human ADAM17. AID 720648. recombinant ADAM17, EDANS/DABCYL FRET peptide cleavage. P78536. 370,000 tested, 0.83% active. inhibition, % at 6.95 µM;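 active = inhibition above the mean of compounds lying between control limits plus 3 SD, set per campaign, cut at about 8.5% in these data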;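 note: 0% = DMSO-only wells as the low control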
Target sequence (P78536 215-824 limits assumed): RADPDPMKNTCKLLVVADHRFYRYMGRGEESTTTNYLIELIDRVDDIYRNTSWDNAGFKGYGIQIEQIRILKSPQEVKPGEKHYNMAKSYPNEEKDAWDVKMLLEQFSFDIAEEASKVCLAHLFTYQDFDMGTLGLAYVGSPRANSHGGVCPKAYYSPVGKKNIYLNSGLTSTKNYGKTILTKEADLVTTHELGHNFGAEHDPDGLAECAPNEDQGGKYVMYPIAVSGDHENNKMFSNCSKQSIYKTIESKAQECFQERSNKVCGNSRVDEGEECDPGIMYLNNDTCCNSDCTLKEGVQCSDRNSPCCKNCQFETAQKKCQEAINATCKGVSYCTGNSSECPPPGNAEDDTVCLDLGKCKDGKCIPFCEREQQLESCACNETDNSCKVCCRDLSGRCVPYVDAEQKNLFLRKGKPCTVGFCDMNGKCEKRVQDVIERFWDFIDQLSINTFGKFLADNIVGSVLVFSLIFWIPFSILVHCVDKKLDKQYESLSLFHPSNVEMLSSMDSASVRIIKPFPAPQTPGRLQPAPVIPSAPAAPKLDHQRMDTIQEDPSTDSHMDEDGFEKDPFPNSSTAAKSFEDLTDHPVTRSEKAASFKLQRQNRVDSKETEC
NRP1-CendR mod: alters CendR peptide binding to human NRP-1; O14786; FAM-RPARPAR peptide binding to NRP-1, fluorescence polarization; inhibition, % at 25 µM; 360,000 tested, 0.85% active; AID 602438;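 active = inhibition or corrected inhibition above about 18%, plus a signal ratio from 0.5 to 1.5, limit read from the data, passing the limit was not always enough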
sPLA2-III inh: Inhibits HGIII-sPLA2 liposome hydrolysis, primary screen | Q9NZ20 | QFRET BODIPY PC-A2 liposome hydrolysis, fluorescence | inhibition, % at 12.2 µM | 370,000 tested, 0.56% active;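 active = inhibition above mean plus 3 SD of compounds lying within the high and low control bounds, cut at about 19% in these data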;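 note: 0% = median of test compound wells and 100% = no enzyme DMSO wells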
KLK7 zymogen act: activators of human kallikrein-7 zymogen; P49862; purified proKLK7, EDANS-DABCYL substrate fluorescence; 100% is mature enzyme control, 0% vehicle; activation, % at 7 µM; 370,000 tested, 0.9% active; AID 652039;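 active = activation above the mean of all tested compounds plus 3 SD, computed per campaign excluding outliers beyond control limits, cut at about 13% in these data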
ADAM10 inh: ADAM10 inhibition, QFRET primary screen; O14672; recombinant ADAM10, EDANS/DABCYL FRET peptide cleavage, 3 h; inhibition, % at 7 µM; 370,000 tested, 0.62% active; AID 720582;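 active = inhibition above a per-campaign cutoff equal to the mean of compounds falling between control-based bounds plus 3 SD, cut at about 20% in these data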;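 note: 0% = DMSO wells while the 100% control is not disclosed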
ADAM10 confirm: confirmation of inhibitors of human ADAM10; shares compounds with ADAM10 inh; ADAM10 QFRET peptide cleavage, EDANS fluorescence; inhibition, % at 6.95 µM; 2,100 tested, 1% active; AID 743208;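 active = inhibition above about 20% chosen separately for each screening run, limit read from the data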;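 note: 0% = DMSO wells and 100% = marimastat wells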
ADAM17 ctr: counter-screen for ADAM10 exosite inhibitors: inhibitors of human ADAM17; shares compounds with ADAM10 inh; AID 743214; ADAM17 QFRET peptide cleavage, EDANS fluorescence; inhibition, % at 6.95 µM; 2,100 tested, 0.5% active;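 active = mean triplicate inhibition above the solvent-only control wells' mean plus 3 SD, cut at about 12% in these data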;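 note: 0% = DMSO wells and 100% = marimastat wells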
ADAM10 counter: inhibits human ADAM10 in ADAM17 exosite counter-screen | shares compounds with ADAM17 inh | recombinant ADAM10, EDANS/DABCYL FRET peptide cleavage, 3 h | inhibition, % at 6.95 µM | 2,900 tested, 47% active;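 active = mean inhibition over the triplicate runs exceeds the activity threshold set in the earlier primary screen, cut at about 20% in these data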;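 note: 0% = DMSO wells and 100% = marimastat wells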
ADAM17 confirm: confirmation of inhibitors of human ADAM17 | recombinant ADAM17, EDANS/DABCYL QFRET peptide cleavage | AID 743257 | shares compounds with ADAM17 inh | 2,900 tested, 65% active | inhibition, % at 6.95 µM;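 active = mean inhibition across replicates above the hit cutoff set in the primary screen, cut at about 8.5% in these data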;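 note: 0% = DMSO wells and 100% = marimastat wells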
Numbers without * were called inactive; nt = no result shown. Hits are enriched below; roughly 3.4% of the tested compounds scored in any of these assays.

SMILES | ADAM17 inh | NRP1-CendR mod | sPLA2-III inh | KLK7 zymogen act | ADAM10 inh | ADAM10 confirm | ADAM17 ctr | ADAM10 counter | ADAM17 confirm
CCO[C@H]1OC(C(=O)N2CCN(Cc3ccc4c(c3)OCO4)CC2)=C[C@@H](c2ccc(Br)cc2)[C@@H]1CCCO | 9.2* | 0 | -38 | 0 | 25* | 0 | 0 | 13 | 7
O=C(COC(=O)Cc1c[nH]c2ccccc12)Nc1cccc(Br)c1 | 11* | -7 | -124 | 1 | 26* | 4 | 1 | 7 | 8.9*
O=C(CC1=NC2(CCCC2)Cc2ccccc21)N1CCOCC1 | -2 | 4 | 6 | 0 | 0 | nt | nt | nt | nt
Cc1cc(NC(=O)Nc2ccc(C)c(C)c2)no1 | -3 | 4 | -6 | -1 | 3 | nt | nt | nt | nt
COc1ccc(NC(=S)Nc2ccc3cn[nH]c3c2)cc1 | -12 | 6 | 17 | 1 | -34 | nt | nt | nt | nt
Cc1ccc(NC(=O)COC(=O)CC2CC3CCC2C3)cc1S(=O)(=O)N1CCOCC1 (stereo not given) | 12* | 18 | -33 | 0 | 23* | 1 | 0 | 11 | 8
Cc1c(Cl)cccc1NC(=O)CN1CCC(C(O)(c2ccccc2)c2ccccc2)CC1 | 8.8* | 3 | -18 | 0 | 13 | nt | nt | 30* | 16*
C=CCNC(=O)COC(=O)c1ccc(Cl)c(S(=O)(=O)N(Cc2ccccc2)c2ccccc2)c1 | 12* | -4 | -28 | 0 | 22* | 2 | 2 | 29* | 20*
COCCCNC(=O)C[C@H]1C[C@@]2(C(=O)OC)C(=C[C@H](C(C)(C)C)O[C@@H]2C)N(Cc2ccco2)C1=O | -3 | nt | -7 | 0 | -2 | nt | nt | nt | nt
CCCC(C)C(=O)NC1CCCCN(Cc2ccccc2C)C1=O (stereo not given) | -2 | nt | 7 | 0 | -2 | nt | nt | nt | nt
Cn1c(SCC(=O)Nc2ccc(S(=O)(=O)Nc3nccs3)cc2)nc2sc3c(c2c1=O)CCCC3 | 2 | nt | -20 | -1 | 11 | nt | nt | nt | nt
COc1cc(/C=N/NC(=O)COc2ccc(Cl)cc2)ccc1OS(=O)(=O)c1ccc(C)cc1 | 11* | 3 | -5 | -1 | 27* | 15 | 4 | 51* | 34*
COc1ccccc1C(C)NCC(=O)NCC(=O)Nc1ccc(F)c(F)c1F (stereo not given) | -4 | 6 | 3 | 0 | 1 | nt | nt | nt | nt
O=C(CSc1nnc(CNC(=O)c2c(F)cccc2F)o1)NCc1ccc2c(c1)OCO2 | -3 | -5 | -3 | 1 | -4 | nt | nt | nt | nt
CS(=O)(=O)Nc1ccc(-c2ccc3nccn3c2)cc1 | -11 | -2 | 0 | 0 | -38 | nt | nt | nt | nt
CCn1cc([N+](=O)[O-])c(C(=O)N2N=C(c3cccc4ccccc34)CC2c2ccccc2O)n1 (stereo not given) | 9.3* | 2 | -40 | -1 | 23* | 7 | 2 | 29* | 17*
CCCCCN1CCCCC(NC(=O)c2ccccc2C)C1=O (stereo not given) | -1 | nt | 14 | 0 | -4 | nt | nt | nt | nt
COc1ccc(OC(F)(F)F)cc1CC1(C)C(=O)Nc2ccc(S(=O)(=O)NC3CCCCC3)cc21 (stereo not given) | 10* | -13 | -20 | 0 | 23* | 0 | 1 | 40* | 18*
CCCN(CC(=O)Nc1cccc(Br)c1)CC(=O)Nc1ccc(F)c(F)c1F | 21* | 1 | -21 | -1 | 32* | 2 | 1 | 29* | 15*
CCCc1ccc(-c2cc(NC(=O)CSc3n[nH]c(N)n3)n(-c3ccccc3)n2)cc1 | 9.8* | 15 | -30 | -1 | 29* | 4 | 2 | 29* | 12*
CCCCNC(=O)C[C@@H]1C[C@@]2(C(=O)OC)CC(C)(C)CC=C2N(Cc2ccc3c(c2)OCO3)C1=O | 3 | -11 | -2 | 1 | -2 | nt | nt | nt | nt
COc1cc(/C=N/NC(=O)COc2cccc(F)c2)ccc1OS(=O)(=O)c1ccc(C)cc1 | 13* | -16 | -19 | 0 | 25* | 8 | 3 | 24* | 16*
Cc1cc(C)c(-c2cc(NC(=O)COC(=O)c3ccc(C#N)cc3)n(-c3ccccc3)n2)cc1C | 9.1* | -7 | -12 | -1 | 23* | 15 | 4 | 22* | 13*
Cc1ccc(NC(=O)N2CC(C)OC(C)C2)cc1[N+](=O)[O-] (stereo not given) | -1 | nt | -5 | 0 | 0 | nt | nt | nt | nt
COC(=O)c1ccc(-c2ccc3c(c2)[C@]2(CCC[C@@H](OCc4ccccc4)[C@@H]2NC(=O)CCc2ccccc2)C(=O)N3Cc2ccccc2)cc1 | -21 | nt | -2 | -1 | -115 | nt | nt | nt | nt
SMILES | ADAM17 inh | NRP1-CendR mod | sPLA2-III inh | KLK7 zymogen act | ADAM10 inh | ADAM10 confirm | ADAM17 ctr | ADAM10 counter | ADAM17 confirm
CCc1ccc(-c2cn(C3CCCCC3)c(=S)[nH]2)cc1 | 9.6* | -11 | 23* | 0 | 29* | 17 | 6 | 0 | 5
Cc1ccc(C(=O)OCc2ccc3c(c2)OCO3)cc1S(=O)(=O)N1CCCCC1 | 13* | -6 | -37 | 0 | 21* | 4 | 1 | 15 | 9.4*
CCC[C@H]1[C@@H](OC(=O)NCc2cccs2)CC[C@@]23CCCN2C(=O)CCC[C@@H]13 | 4 | nt | 4 | nt | 4 | nt | nt | nt | nt
C/C(=C/c1c[n+](Cc2ccc3c(c2)OCO3)c(N)[nH]1)Cn1[nH]c(=O)n(-c2ccccc2)c1=O | -5 | nt | 3 | 0 | -6 | nt | nt | nt | nt
COc1cccc(NC(=O)C2CCCN2C(=O)Nc2ccc(Cl)cc2)c1 (stereo not given) | -2 | nt | 3 | 0 | -5 | nt | nt | nt | nt
CN(c1ccccc1)S(=O)(=O)c1cccc(C(=O)Nc2cccc(C(=O)NC3CC3)c2)c1 | 9.2* | -9 | -16 | 1 | 2 | nt | nt | 3 | 3
COc1cc(CNc2ncnc3c2ncn3[C@H]2CN(Cc3cccc(C(F)(F)F)c3)C[C@@H](CO)O2)cc(OC)c1OC | 9.7* | -8 | -37 | 0 | 23* | 1 | -1 | 14 | 10*

Screens from PubChem.
